In all, about 68,000 sequences were measured (“fluorescence intensity (a.u.)”: median about 9,100, highest 2% from about 16,000 on). The list comes from a sample in which the highest values are over-represented; it also holds similar and randomly drawn sequences.

Sequence of OsWRKY34 (Q0JBA9 entry or part of it): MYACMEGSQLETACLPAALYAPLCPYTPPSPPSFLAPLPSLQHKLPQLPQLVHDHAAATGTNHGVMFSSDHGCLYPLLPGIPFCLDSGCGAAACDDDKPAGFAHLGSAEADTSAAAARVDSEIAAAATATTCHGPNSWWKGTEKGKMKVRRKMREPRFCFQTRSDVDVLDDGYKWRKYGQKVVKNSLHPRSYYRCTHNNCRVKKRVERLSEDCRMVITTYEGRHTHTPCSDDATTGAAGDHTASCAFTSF

The target of the assay is OsWRKY34 (Oryza sativa, UniProt Q0JBA9 1-250). The assay is described as follows: protein-binding microarray (RPBM); PBS, 2% BSA, 51.3 ng/ul salmon testes DNA, 50 uM zinc acetate, 200 nM TF, 25 C, 1 h; high values mean tight binding. The settings on record: protein: recombinant; tags: N-terminal polyhistidine and DsRed monomer fusion (pET32a); label: CyDye5-dUTP incorporated in the synthesized complementary strand; 3' TTTTT single-stranded linker to array surface; dsDNA, one strand shown. Summed up:
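An Axon 4000B scanner gave the binding signal as per-feature fluorescence intensity in arbitrary units. This followed washing of a custom Agilent array that had been incubated for 1 h at 25 °C with 200 nM protein in PBS, 2% BSA, salmon testes DNA and 50 µM zinc acetate. The proteins were transcription factors fused at the N-terminus to polyhistidine and DsRed, expressed in E. coli BL21-CodonPlus and purified on Ni–NTA.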
For the sequence “GATTCATCGATCTTTTACGAGTACTATTTTTGTGATTATTCGGAGTCACCTAGTGCAG”, the binding signal was 11300 fluorescence intensity (a.u.).
As for “TAGCTTAATATTTTTTTTCTCGCTAGCTTTATTTAAAATGCGGAGTCACCTAGTGCAG”, the binding signal is 8170 fluorescence intensity (a.u.).
With “TCTTGACCAACGTTTAACCATTCGTTTTATTTAAAATTTTCGGAGTCACCTAGTGCAG”, the binding signal was 9450 fluorescence intensity (a.u.).
With “TAGTCTTTGTCGTTTCCATGTATAACTCTATTTATCTTTCCGGAGTCACCTAGTGCAG” the figure was 12400 fluorescence intensity (a.u.).
For the sequence “TCAGGCTCTCACTCGCGCTGCATGCCACACTGCTTCTTCTCGGAGTCACCTAGTGCAG”, the binding signal is 16400 fluorescence intensity (a.u.).
On to “AATGATGTTGTTGACTTTTAAAATAACGTATGGCCGTTCACGGAGTCACCTAGTGCAG”, for which the binding signal is 8770 fluorescence intensity (a.u.).
For “TCATTGCACCTCTCATTTAACAAGGGATATAATAGTTCTTCGGAGTCACCTAGTGCAG”, the binding signal was 8360 fluorescence intensity (a.u.).
“GTCTACTTGTTTGGTGTAATTTATTTTTTTTCTTTCGCTTCGGAGTCACCTAGTGCAG”: the binding signal is 9740 fluorescence intensity (a.u.).
For the sequence “GCGGGGTTGATTTCTGACTGAGATTTTGTTTTTCTTTTCTCGGAGTCACCTAGTGCAG”, the binding signal was 14000 fluorescence intensity (a.u.).
Consider “CGAAATGGGAGGCGGGGTTTAGGGTTTCCGGCGGGGAGGGCGGAGTCACCTAGTGCAG”, for which the binding signal is 25200 fluorescence intensity (a.u.).
With “ACATGTGGGGCCTATTTATTTCTTTTTTTTTAAAAAAAAACGGAGTCACCTAGTGCAG” the figure was 8480 fluorescence intensity (a.u.); with “TTTGTTTTTTAATAGATGACGCTGTTGACTTTTTCTCACGCGGAGTCACCTAGTGCAG”, 14200 fluorescence intensity (a.u.); with “TCGGCGGCGAGGTGGTGGCGGTGGCGGTGGTGGGAGTAGTCGGAGTCACCTAGTGCAG”, 15200 fluorescence intensity (a.u.).
Consider “TATATATATATATATATATATATTCACAAATTATTTTTCACGGAGTCACCTAGTGCAG”, for which the binding signal is 23500 fluorescence intensity (a.u.).
As for “CCGTATTTTAATATATGACGTCGTTGACTTTTTAACCAACCGGAGTCACCTAGTGCAG”, the binding signal was 27300 fluorescence intensity (a.u.).
“GACGTGTTTGGTCTTCGGTTCGGTGGGTCTCAAGTTCTGACGGAGTCACCTAGTGCAG”: the binding signal was 19400 fluorescence intensity (a.u.).
With “GGTTTGGGTTCCTCTCTCGTCTCGTCTGTTTTGTTTTCCCCGGAGTCACCTAGTGCAG” the figure was 21900 fluorescence intensity (a.u.).
Consider “TCTTTCTCTCTCTTGCTGCCGTTGAGGGATTTGGGGTGAACGGAGTCACCTAGTGCAG”, for which the binding signal was 10000 fluorescence intensity (a.u.).
The same measure for “ACACATATTTATTTTCTCCACTACCACAGAAGGAACTTTTCGGAGTCACCTAGTGCAG”: 9140 fluorescence intensity (a.u.); for “AACGGTCAAACATGTGCTAAAAAGTCAACGGTGTCAAATACGGAGTCACCTAGTGCAG”: 18600 fluorescence intensity (a.u.); for “ATGCGTGTGGTTCTCCTGTCCGTTCTGTCATTTGGGTTTTCGGAGTCACCTAGTGCAG”: 20000 fluorescence intensity (a.u.).
With “ATCTGGTAACTCAAGTGCTCTCTTCCTGACTGCTGCAGCACGGAGTCACCTAGTGCAG”, the binding signal is 9470 fluorescence intensity (a.u.).
With “ACACTGCCACTCTCTCCCTAGGCCTATAAATACCACCAGTCGGAGTCACCTAGTGCAG”, the binding signal was 8340 fluorescence intensity (a.u.).
Consider “GCCACGAGTTCCACGGCCGCGGCGTCGTCGTCGTCGTCGTCGGAGTCACCTAGTGCAG”, for which the binding signal was 8090 fluorescence intensity (a.u.).
With “TCTTACTCTCTCCATCCCAAAATGTTTGACGCCGTTGACTCGGAGTCACCTAGTGCAG” the figure was 13400 fluorescence intensity (a.u.); with “GTAGATGTCGGGTGGGATGGTTTCAGGAAAAGAAACATGACGGAGTCACCTAGTGCAG”, 12800 fluorescence intensity (a.u.).
With “TTATCAAAAGTACTTTTTAAGTATGACTTCTCCGTTTTTACGGAGTCACCTAGTGCAG” the figure was 8280 fluorescence intensity (a.u.).
For the sequence “CATATTATAAGTCGTTTTGACTTTTTTTTCTTAGTCAATCCGGAGTCACCTAGTGCAG”, the binding signal is 12100 fluorescence intensity (a.u.).
The same measure for “ATGGTCAAACATGTGAGAAAAAGTCAACGGCGTCATCTATCGGAGTCACCTAGTGCAG”: 19600 fluorescence intensity (a.u.); for “CTTGGTTTCTTGTTGTGCAACTCTCGTCGTCTCGTTCATCCGGAGTCACCTAGTGCAG”: 11500 fluorescence intensity (a.u.).
The same measure for “GACTTTTTAGCATATGTTTGACCGTTCGTCTTATTCAAAACGGAGTCACCTAGTGCAG”: 10600 fluorescence intensity (a.u.).
With “TTTTCTCTGTTTACTTTTTTTTTATTATTTTTTTGCGCCGCGGAGTCACCTAGTGCAG” the figure was 8240 fluorescence intensity (a.u.); with “CTCTTGCTCTGCTCTGTTTTTGGCCCATCCTCACCCACAACGGAGTCACCTAGTGCAG”, 10600 fluorescence intensity (a.u.); with “CCGCCGCCCACCTCATGCCTTGCGCGGTGCCCGTGAGAGACGGAGTCACCTAGTGCAG”, 8250 fluorescence intensity (a.u.).
On to “ATACATTTATTCCTTCTTAGAGTCACTACTCTTCATTGAACGGAGTCACCTAGTGCAG”, for which the binding signal is 8060 fluorescence intensity (a.u.).
With “TTGCTTCCTTTGTCCTTACTGACATTATTACCTCAGAGACCGGAGTCACCTAGTGCAG” the figure was 8870 fluorescence intensity (a.u.).
On to “GGGGAGGAGGAGGAGGAGGGTAGGGATGGGGAAGAGGAGTCGGAGTCACCTAGTGCAG”, for which the binding signal was 8020 fluorescence intensity (a.u.).
The same measure for “GAGGACTGGGGAGGGCGGGGAGAGGGGAGGGCGTCGCGTGCGGAGTCACCTAGTGCAG”: 24500 fluorescence intensity (a.u.); for “ACGTTAGTTAAAAAGTCAACGGCGTCATCCATTAAAATACCGGAGTCACCTAGTGCAG”: 8900 fluorescence intensity (a.u.).
The same measure for “GGAAGATTACCCTGTTTACCACTCACTGTACGATGATTATCGGAGTCACCTAGTGCAG”: 9260 fluorescence intensity (a.u.).
The same measure for “GTTGTATAGGTTGGTTTTTTATGTATGACGCCGTTGACTTCGGAGTCACCTAGTGCAG”: 17100 fluorescence intensity (a.u.); for “TGGATGGCCTTTTGTCTCTTTGTATATTATATATTTAGTTCGGAGTCACCTAGTGCAG”: 8260 fluorescence intensity (a.u.).
